Laboratory results reported in the supplement of paper PMC4466140.

B1: unnamed (peptide)
chain: PPIPNAPLSPAPAVP

Target: AgAbp1
Assay: SPOT peptide array binding signal intensity (averaged, normalized) (arbitrary units (background-subtracted, floor 0; scale differs between SH3 domains)); higher = stronger binding of the SH3 domain to the peptide
Summary of the method: (§1)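 GST-SH3 fusions from four yeast species, purified on glutathione Sepharose, were incubated at 10 μg/ml overnight at 4°C on membranes of synthetic 15-mer peptides in which cysteines were replaced with serines. Binding signal is the normalized, background-subtracted spot intensity averaged over replicates, in domain-specific arbitrary units.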

Binder	SPOT peptide array binding signal intensity
B1	1

Target: AgBbc1
Assay: as above
Summary of the method: as §1

Binder	SPOT peptide array binding signal intensity
B1	≤ 0

Target: AgBem1-D1
Assay: as above
Summary of the method: as §1

Binder	SPOT peptide array binding signal intensity
B1	18.5

Target: AgBzz1-D1
Assay: as above
Summary of the method: as §1

Binder	SPOT peptide array binding signal intensity
B1	≤ 0

Target: AgBzz1-D2
Assay: as above
Summary of the method: as §1

Binder	SPOT peptide array binding signal intensity
B1	≤ 0

Target: AgCyk3
Assay: as above
Summary of the method: as §1

Binder	SPOT peptide array binding signal intensity
B1	≤ 0

Target: AgFus1
Assay: as above
Summary of the method: as §1

Binder	SPOT peptide array binding signal intensity
B1	2

Target: AgHof1
Assay: as above
Summary of the method: as §1

Binder	SPOT peptide array binding signal intensity
B1	1

Target: AgHse1
Assay: as above
Summary of the method: as §1

Binder	SPOT peptide array binding signal intensity
B1	2.5

Target: AgLsb1
Assay: as above
Summary of the method: as §1

Binder	SPOT peptide array binding signal intensity
B1	3

Target: AgLsb4
Assay: as above
Summary of the method: as §1

Binder	SPOT peptide array binding signal intensity
B1	9

Target: AgMyo5
Assay: as above
Summary of the method: as §1

Binder	SPOT peptide array binding signal intensity
B1	1300

Target: AgNbp2
Assay: as above
Summary of the method: as §1

Binder	SPOT peptide array binding signal intensity
B1	3.5

Target: AgRvs167
Assay: as above
Summary of the method: as §1

Binder	SPOT peptide array binding signal intensity
B1	0.167

Target: AgSho1
Assay: as above
Summary of the method: as §1

Binder	SPOT peptide array binding signal intensity
B1	≤ 0

Target: AgSla1-D1-D2
Assay: as above
Summary of the method: as §1

Binder	SPOT peptide array binding signal intensity
B1	1

Target: AgSla1-D3
Assay: as above
Summary of the method: as §1

Binder	SPOT peptide array binding signal intensity
B1	≤ 0

Target: CaAbp1-D1
Assay: as above
Summary of the method: as §1

Binder	SPOT peptide array binding signal intensity
B1	≤ 0

Target: CaAbp1-D2
Assay: as above
Summary of the method: as §1

Binder	SPOT peptide array binding signal intensity
B1	≤ 0

Target: CaBbc1
Assay: as above
Summary of the method: as §1

Binder	SPOT peptide array binding signal intensity
B1	2

Target: CaBem1-D1
Assay: as above
Summary of the method: as §1

Binder	SPOT peptide array binding signal intensity
B1	7

Target: CaBzz1-D1
Assay: as above
Summary of the method: as §1

Binder	SPOT peptide array binding signal intensity
B1	≤ 0

Target: CaBzz1-D2
Assay: as above
Summary of the method: as §1

Binder	SPOT peptide array binding signal intensity
B1	10.5

Target: CaCyk3
Assay: as above
Summary of the method: as §1

Binder	SPOT peptide array binding signal intensity
B1	≤ 0

Target: CaFus1
Assay: as above
Summary of the method: as §1

Binder	SPOT peptide array binding signal intensity
B1	59

Target: CaHof1
Assay: as above
Summary of the method: as §1

Binder	SPOT peptide array binding signal intensity
B1	≤ 0

Target: CaHse1
Assay: as above
Summary of the method: as §1

Binder	SPOT peptide array binding signal intensity
B1	0.5

Target: CaLsb1
Assay: as above
Summary of the method: as §1

Binder	SPOT peptide array binding signal intensity
B1	≤ 0

Target: CaLsb4
Assay: as above
Summary of the method: as §1

Binder	SPOT peptide array binding signal intensity
B1	≤ 0

Target: CaMyo5
Assay: as above
Summary of the method: as §1

Binder	SPOT peptide array binding signal intensity
B1	952

Target: CaNbp2
Assay: as above
Summary of the method: as §1

Binder	SPOT peptide array binding signal intensity
B1	15.5

Target: CaRvs167
Assay: as above
Summary of the method: as §1

Binder	SPOT peptide array binding signal intensity
B1	≤ 0

Target: CaRvs167-3
Assay: as above
Summary of the method: as §1

Binder	SPOT peptide array binding signal intensity
B1	2.5

Target: CaSho1
Assay: as above
Summary of the method: as §1

Binder	SPOT peptide array binding signal intensity
B1	9

Target: CaSla1-D1-D2
Assay: as above
Summary of the method: as §1

Binder	SPOT peptide array binding signal intensity
B1	≤ 0

Target: CaSla1-D3
Assay: as above
Summary of the method: as §1

Binder	SPOT peptide array binding signal intensity
B1	≤ 0

Target: ScAbp1
Assay: as above
Summary of the method: as §1

Binder	SPOT peptide array binding signal intensity
B1	0.5

Target: ScBbc1
Assay: as above
Summary of the method: as §1

Binder	SPOT peptide array binding signal intensity
B1	≤ 0

Target: ScBem1-D1
Assay: as above
Summary of the method: as §1

Binder	SPOT peptide array binding signal intensity
B1	≤ 0

Target: ScBzz1-D1
Assay: as above
Summary of the method: as §1

Binder	SPOT peptide array binding signal intensity
B1	4

Target: ScBzz1-D2
Assay: as above
Summary of the method: as §1

Binder	SPOT peptide array binding signal intensity
B1	7.5

Target: ScCyk3
Assay: as above
Summary of the method: as §1

Binder	SPOT peptide array binding signal intensity
B1	2.5

Target: ScFus1
Assay: as above
Summary of the method: as §1

Binder	SPOT peptide array binding signal intensity
B1	≤ 0

Target: ScHof1
Assay: as above
Summary of the method: as §1

Binder	SPOT peptide array binding signal intensity
B1	≤ 0

Target: ScHse1
Assay: as above
Summary of the method: as §1

Binder	SPOT peptide array binding signal intensity
B1	1.5

Target: ScLsb1
Assay: as above
Summary of the method: as §1

Binder	SPOT peptide array binding signal intensity
B1	2.5

Target: ScLsb2
Assay: as above
Summary of the method: as §1

Binder	SPOT peptide array binding signal intensity
B1	4.5

Target: ScLsb3
Assay: as above
Summary of the method: as §1

Binder	SPOT peptide array binding signal intensity
B1	≤ 0

Target: ScLsb4
Assay: as above
Summary of the method: as §1

Binder	SPOT peptide array binding signal intensity
B1	≤ 0

Target: ScMyo3
Assay: as above
Summary of the method: as §1

Binder	SPOT peptide array binding signal intensity
B1	2660

Target: ScMyo5
Assay: as above
Summary of the method: as §1

Binder	SPOT peptide array binding signal intensity
B1	1550

Target: ScNbp2
Assay: as above
Summary of the method: as §1

Binder	SPOT peptide array binding signal intensity
B1	7.5

Target: ScPex13
Assay: as above
Summary of the method: as §1

Binder	SPOT peptide array binding signal intensity
B1	7.63e-06

Target: ScRvs167
Assay: as above
Summary of the method: as §1

Binder	SPOT peptide array binding signal intensity
B1	≤ 0

Target: ScSho1
Assay: as above
Summary of the method: as §1

Binder	SPOT peptide array binding signal intensity
B1	≤ 0

Target: ScSla1-D1-D2
Assay: as above
Summary of the method: as §1

Binder	SPOT peptide array binding signal intensity
B1	≤ 0

Target: ScSla1-D3
Assay: as above
Summary of the method: as §1

Binder	SPOT peptide array binding signal intensity
B1	1.25

Target: SpAbp1-D1
Assay: as above
Summary of the method: as §1

Binder	SPOT peptide array binding signal intensity
B1	≤ 0

Target: SpBbc1
Assay: as above
Summary of the method: as §1

Binder	SPOT peptide array binding signal intensity
B1	0.5

Target: SpBzz1-D1
Assay: as above
Summary of the method: as §1

Binder	SPOT peptide array binding signal intensity
B1	≤ 0

Target: SpBzz1-D2
Assay: as above
Summary of the method: as §1

Binder	SPOT peptide array binding signal intensity
B1	0.5

Target: SpCyk3
Assay: as above
Summary of the method: as §1

Binder	SPOT peptide array binding signal intensity
B1	1

Target: SpHof1
Assay: as above
Summary of the method: as §1

Binder	SPOT peptide array binding signal intensity
B1	≤ 0

Target: SpHof1-2
Assay: as above
Summary of the method: as §1

Binder	SPOT peptide array binding signal intensity
B1	1

Target: SpHof1-3
Assay: as above
Summary of the method: as §1

Binder	SPOT peptide array binding signal intensity
B1	1

Target: SpHse1
Assay: as above
Summary of the method: as §1

Binder	SPOT peptide array binding signal intensity
B1	23

Target: SpLsb1
Assay: as above
Summary of the method: as §1

Binder	SPOT peptide array binding signal intensity
B1	≤ 0

Target: SpLsb4
Assay: as above
Summary of the method: as §1

Binder	SPOT peptide array binding signal intensity
B1	≤ 0

Target: SpMyo1
Assay: as above
Summary of the method: as §1

Binder	SPOT peptide array binding signal intensity
B1	946

Target: SpNbp2
Assay: as above
Summary of the method: as §1

Binder	SPOT peptide array binding signal intensity
B1	≤ 0

Target: SpPex13
Assay: as above
Summary of the method: as §1

Binder	SPOT peptide array binding signal intensity
B1	≤ 0

Target: SpRvs167
Assay: as above
Summary of the method: as §1

Binder	SPOT peptide array binding signal intensity
B1	≤ 0

Target: SpSla1-D1-D2
Assay: as above
Summary of the method: as §1

Binder	SPOT peptide array binding signal intensity
B1	≤ 0

Target: SpSla1-D3
Assay: as above
Summary of the method: as §1

Binder	SPOT peptide array binding signal intensity
B1	≤ 0
